High-throughput results deposited in PubChem by SRMLSC.
Autofluor 339 – intrinsic fluorescence of library compounds, ex339/em460 – biochemical, MLSMR library, data from DPM-DC assay, artefact control, profiling panel. compound autofluorescence, ex339/em460 nm, NADH buffer; stronger effect = higher value; 1 = no-compound wells, NADH background. fluorescence fold increase at 10 µM. 65,000 compounds, 5.5% hits;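 active = at 10 µM, mean starting fluorescence two-fold or more over control wells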;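 also: signal is the first read of a kinetic run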
DPM-DC inhibit – inhibitors of Streptococcus pneumoniae diphosphomevalonate decarboxylase. 65,000 compounds, 0.49% hits. calls only at 10 µM. purified DPM-DC, PK/LDH coupled NADH fluorescence. AID 556;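 active = the 320 compounds with the highest percent inhibition in the single-dose primary screen, excluding strongly autofluorescent ones, cut at about 32% in these data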;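 also: kinetic rate of NADH fluorescence loss reporting ADP formed by the decarboxylase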
PMK inhibit – S. pneumoniae PMK inhibition. purified PMK, PK/LDH-coupled NADH absorbance 340 nm. inhibition, % at 10 µM. 65,000 compounds, 0.49% hits. AID 539;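 active = top-ranked compounds by inhibition in the single 10 µM screen, taking a fixed number of the strongest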
MK inhibit – inhibitors of Streptococcus pneumoniae mevalonate kinase; purified MK, PK/LDH-coupled NADH absorbance 340 nm; inhibition, % at 10 µM; 65,000 compounds, 0.48% hits;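 active = ranked among the strongest by inhibition in the single 10 µM screen, a fixed top-ranked set picked for dose follow-up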
NADH enzymes – inhibitors of enzymes used to reach an NAD/NADH endpoint; coupled PK/LDH NADH assays, four targets; IC50, µM (titrated, usually from 10 µM); 65,000 compounds, 0.02% hits;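 active = single-dose screening hits from any of four coupled enzyme assays that gave an IC50 when retested across doses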;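 also: the DPM-DC format reads NADH fluorescence rather than 340 nm absorbance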
Abs 340nm – compound absorbs light at 340 nm | compound absorbance at 340 nm, fold over control | fold change at 10 µM | 65,000 tested, under 10 active;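 active = at 10 µM dose, initial 340 nm absorbance at least 2 fold that of control wells; inactive = change under 2 fold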;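 also: initial absorbance extrapolated from kinetic A340 decline of NADH oxidation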
A number is an active result; 0 = inactive; - = no result shown; + = active, no number. Compounds with a hit are over-represented: about 6.8% of the library has one in this group of screens.

SMILES	Autofluor 339	DPM-DC inhibit	PMK inhibit	MK inhibit	NADH enzymes	Abs 340nm
COc1ccc2c(c1)c(C(=O)OCCN(C)C)c(C)n2C	0	0	0	0	0	0
COC(=O)c1ccc(C(=O)OC)c(NS(=O)(=O)c2ccc(NC(C)=O)cc2)c1	2.2	-	0	0	0	0
Cc1cc(N2CCC(C)CC2)n2ncc(-c3ccccc3)c2n1	3.02	0	0	0	0	0
CCOc1ccc2oc(-c3ccccc3)c(C(=O)N3CCN(CCO)CC3)c2c1	3.4	-	0	0	0	0
C=C(C)COc1ccc2c(C)c(C)c(=O)oc2c1OCC(=C)C	2.1	-	0	0	0	0
CCCc1cc(C(=O)Nc2sc(C)c(C)c2C(=O)OCC)no1	2.4	-	0	0	0	0
CCN(CC)CCNC(=O)c1cc2c(=O)n(C)c3ccccc3c2n1C	0	0	0	0	0	0
Cc1ccc(-n2ncc3c(N4CCC5(CC4)OCCO5)ncnc32)c(C)c1	0	0	0	0	0	0
CCOc1ccc(S(=O)(=O)Nc2ccccc2C(=O)Nc2ccccc2N2CCOCC2)cc1	0	0	0	0	0	0
O=C1N=C(c2ccccc2)C(c2ccccc2)N1 (configuration not stated)	2.2	-	0	0	0	0
Cc1ccc(S(=O)(=O)NC2CCCC(C(=O)O)C2)cc1 (configuration not stated)	0	0	0	0	0	0
C=C(C)COc1ccc2c3c(c(=O)oc2c1OCC(=C)C)CCC3	2.1	0	0	0	0	0
CCCS(=O)(=O)c1c(S(=O)(=O)CCC)c2c3ccccc3ccn2c1C(N)=O	0	0	0	0	0	0
NC(=O)c1cnn2c(C(F)(F)F)cc(-c3ccc(F)cc3)nc12	2.1	0	0	0	0	0
CCCCn1c(=O)n(C)c(=O)c2c(C(F)(F)F)cc(-c3ccncc3)nc21	2.1	-	0	0	0	0
COc1c(C)cccc1C(=O)Nc1cc(-c2nn3c(C)nnc3s2)ccc1C	0	0	0	0	0	0
Nc1nnc(-c2cc3ccccc3oc2=O)s1	3	-	0	0	0	0
Cc1ccc(C)c(S(=O)(=O)N2CCN(CC(=O)NC(=O)NCc3ccccc3)CC2)c1	0	0	0	0	0	0
CCN1CCCC1CN(Cc1cc2cc(C)cc(C)c2[nH]c1=O)C(=O)Nc1ccccc1OC (configuration not stated)	0	0	0	0	0	0
Cc1cccn2c(=O)c3cc(C(=O)NCCCN4CCOCC4)n(C)c3nc12	2.1	-	0	0	0	0
CN(C)C(=O)CSc1nnc(-c2cc(-c3cccs3)nc3ccccc23)o1	4.9	-	0	0	0	0
COC(=O)c1[nH]c2ccc(C)cc2c1NC(=O)Nc1ccccc1OC	2.6	0	0	0	0	0
CCCCNC(=O)c1cc2c(=O)n3cccc(C)c3nc2n(Cc2ccncc2)c1=N	3.7	-	0	0	0	0
CC(C)(C)CC(=O)N1CCC(c2nc3c(nnn3Cc3c(F)cccc3Cl)c(=O)[nH]2)CC1	0	0	0	0	0	0
COc1ccc(CCNC(=O)c2cc3c(=O)n4cccc(C)c4nc3n(Cc3ccncc3)c2=N)cc1	0	0	0	0	0	0
SMILES	Autofluor 339	DPM-DC inhibit	PMK inhibit	MK inhibit	NADH enzymes	Abs 340nm
O=C1c2ccccc2NC2(CCCCC2)N1c1ccc(O)cc1	3.74	-	0	0	0	0
CC(=O)Oc1c(Cl)c(N2CCOCC2)c(OC(C)=O)c2ccccc12	0	0	0	0	0	0
CC1CN(c2oc(-c3ccccc3Cl)nc2C#N)CC(C)O1 (configuration not stated)	0	0	0	0	0	0
COc1ccc(-c2nc(C#N)c(NC(C)C)o2)cc1	2.3	-	0	0	0	0
CC(Oc1ccc2oc(-c3ccccc3)c(C(=O)O)c2c1)C(=O)O (configuration not stated)	2.4	-	0	0	0	0
N#Cc1nc(-c2ccc(F)cc2)oc1NCc1cccc2c1OCO2	0	0	0	0	0	0
Cn1c(-c2c(N)n(C3CCCC3)c3nc4ccccc4nc23)nc2ccccc21	3.8	-	0	0	0	0
COc1ccc(CN2CCN(c3ncccn3)CC2)c(OC)c1	0	0	0	49	0	0
CCCn1c(=O)c(C(=O)Nc2nnc(C)s2)c(O)c2ccccc21	0	0	0	0	0	0
CCCCc1nc(N2CCOCC2)c(C#N)c2c1CCCC2	0	0	0	0	0	0
